# The whole screen tested about 2,100 compounds, of which about 320 (15%) were called active. Roughly 52% stayed inconclusive and do not appear here. Calls come from the whole dose curve; as a rule, active = well fitted cell-killing curve with a large enough effect; inconclusive = small, poorly fitted or top-dose-only effect, or effect the other way; inactive = flat fitted curve, though single readings scatter. The list shows a part of the results. A call without a number means that no potency is given here.
# Experiment: Viability Counterscreen for CMV-Luciferase Assay of Inhibitors of ATXN expression; note: nearly all actives have a fitted effect of over 55% in size
# Conditions: HEK-293 CMV-luciferase cells viability, protease fluorescence, 24 h
# Summary of the method: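 Compounds are tested in a dilution series on HEK-293 cells carrying the CMV-driven luciferase. After a 24 hr incubation, a protease substrate (25 uM final, 30 min) gives the viability fluorescence, and SteadyGlo gives the reporter luminescence.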
# Potency is the fitted concentration of half-maximal effect.
row,Structure (SMILES),Potency
1,O=c1cnnc(N/N=C/c2ccccn2)[nH]1,1.58 µM (active)
2,O=S(=O)(c1ccc2c(c1)OCCO2)N1CCC(c2nc3ccc(Cl)cc3[nH]2)CC1,inactive
3,COc1ccc(O)c(/C=N/NC(=O)CCC(=O)Nc2cccc(C)c2)c1,inactive
4,CCC(=O)NC(c1ccc(C)cc1)c1cc([N+](=O)[O-])c2cccnc2c1O (centres undefined),15.8 µM (active)
5,Cc1ccc(Nc2c(-c3ccccn3)nc3cccc(C)n23)cc1,3.98 µM (active)
6,Cc1cc(C)nc(/N=C(\N)Nc2ccc(C(C)C)cc2)n1,inactive
7,O=C(CNC(=O)c1ccccc1Br)N/N=C/c1cc(Br)ccc1O,inactive
8,N#C/C(=C\Nc1ccc2cn[nH]c2c1)c1nc(-c2ccc(Cl)cc2)cs1,inactive
9,CCOC(=O)c1c(NC(=O)CSc2nnnn2-c2ccccc2)sc2c1CC(C)(C)NC2(C)C,inactive
10,CCOc1ccccc1C(=O)Nc1ccc2nc(N3CCN(c4ncccn4)CC3)cc(C)c2c1,inactive
11,COc1cc(Br)cc(/C=N/NC(=O)Cc2ccc(C(F)(F)F)cc2[N+](=O)[O-])c1O,inactive
12,COc1ccc2c(Cl)c(C(=O)NN)sc2c1,inactive
13,O=C(Nc1ccc[n+](CC(=O)c2cccc3ccccc23)c1)c1ccccc1,3.16 µM (active)
14,Oc1ccc(Cl)cc1Sc1cc(Cl)ccc1O,20 µM (active)
15,CN1CCN(C2Cc3cc(Cl)ccc3Sc3cc(F)ccc32)CC1 (centres undefined),inactive
16,CCN(CC)C(=O)C1=C(C)N(CCC2=CCCCC2)C(=O)C(CC(=O)NC(c2ccccc2)c2ccccc2)C1 (centres undefined),inactive
17,O=C(Nc1cccc2ccccc12)OC1C=CS(=O)(=O)C1 (centres undefined),inactive
18,NC(Cc1ccc(C(F)(F)F)cc1)c1csc(Nc2nccc(C(F)(F)F)n2)n1 (centres undefined),inactive
19,Cc1cc(N/N=C\c2ccc(Br)cc2)nc(-n2nc(C)cc2C)n1,inactive
20,CCCCNC(=O)C1(C)CCCCN1Cc1ccccc1-c1ccccc1 (centres undefined),inactive
21,O=C(NN=C(c1ccccc1)c1ccccn1)c1ccccc1,3.16 µM (active)
22,CC1CCCCN1S(=O)(=O)c1ccc(C(=O)Nc2nnc(-c3ccccc3Cl)o2)cc1 (centres undefined),inactive

row,Structure (SMILES),Potency
1,COc1ccc(Cl)cc1NC(=O)Nc1cccc([N+](=O)[O-])c1C,inactive
2,COc1cccc(NC(=O)CSc2nc3ncc(Br)cc3[nH]2)c1,inactive
3,COc1ccc(CNC(=O)c2ccc(-c3cccnc3)c3ccoc23)cc1OC,inactive
4,Cc1ccc(CN(C)C(=O)CN2C(=O)NC(c3ccccc3)(c3ccccc3)C2=O)c(C)c1,inactive
5,O=c1cc(-c2c(F)c(F)c(F)c(F)c2F)oc2ccccc12,inactive
6,O=C(O)CSc1cc(NS(=O)(=O)c2ccc(Cl)cc2)c2ccccc2c1O,inactive
7,Cc1cccn2c(Nc3ccccc3)c(-c3ccccn3)nc12,inactive
8,COc1ccc(/C=C2\CN(Cc3ccccc3)C/C(=C\c3ccc(OC)c(O)c3)C2=O)cc1O,10 µM (active)
9,CCN(CC)CCNC(=O)c1ccc(NC(=O)Cc2cccc3ccccc23)cc1,inactive
10,O=C(CCc1ccccc1)NNC(=O)c1cc(Cl)ccc1O,inactive
11,COc1cc(CNCc2ccncc2)cc(Br)c1OCc1ccccc1F,inactive
12,Cc1ccc(NC(=O)COc2ccc(Br)cc2CO)cc1S(=O)(=O)N1CCOCC1,inactive
13,CN(C)CCNC(=O)c1cccc(-c2cnc3c(NC=O)cc(/C=C/c4ccccc4)cn23)c1,28.2 µM (active)
14,Cc1ccc(NC(=O)c2ccc(-c3nn(C)c(=O)c4ccccc34)cc2)cc1,inactive
15,Cc1ccc2c(c1)-c1c(cnn1CC(=O)N1CCCN(Cc3ccccc3F)C1)CO2,inactive
16,COc1cccc(-c2nn(C)c3sc(C(=O)NCCCN(C)Cc4ccccc4)cc23)c1,inactive
17,NS(=O)(=O)c1ccc(N2N=C(c3ccccc3)CC2c2cccc(Cl)c2)cc1 (centres undefined),inactive
18,O=c1c2c(-c3ccccc3)csc2nc2c3ccccc3c(NCCN3CCOCC3)nn12,inactive
19,COc1ccc(-c2csc3ncnc(Sc4nnnn4C)c23)cc1,inactive
20,COc1cccc2c1C(=N)c1c(O)c3c(c(O)c1C2=O)CC(O)(C(C)=O)CC3OC1CC(N)C(O)C(C)O1 (centres undefined),1.26 µM (active)
21,O=C(c1ccoc1)N1CCN(c2cc(-c3ccco3)nc3cc(-c4ccccc4)nn23)CC1,inactive
22,CCn1c(CCC(=O)Nc2nc3c(s2)CCCC3)nc2cc(S(=O)(=O)N(C)C)ccc21,inactive

row,Structure (SMILES),Potency
1,CCC1=C(CC2NCCc3ccccc32)CC2c3cc(OC)c(OC)cc3CCN2C1 (centres undefined),10 µM (active)
2,CC1CC2(C)Oc3ccccc3CC2C(C)C1CNCCCN(C)C (centres undefined),35.5 µM (active)
3,COc1cc(Br)cc(/C=N/NC(=O)Cc2ccccc2)c1O,inactive
4,c1ccc2c(c1)c1c(c3ccccc32)CN2CCCC2C1 (centres undefined),inactive
5,O=C(Nc1cccc(S(=O)(=O)N2CCOCC2)c1)c1ccc2c(=O)n3c(nc2c1)CCCCC3,inactive
6,COc1cc(C=CC(=O)c2cc(OC)c(OC)c(OC)c2)cc(OC)c1OC,10 µM (active)
7,CC(C)(C)NCC(=Cc1ccccc1)C(=O)c1ccccc1,2.24 µM (active)
8,Cc1cc(NCc2ccccn2)n2nc(C)c(-c3ccc(Cl)cc3)c2n1,20 µM (active)
9,CC(C)(C)OC(=O)CNC(=O)c1[nH]cnc1C(=O)Nc1ccc(CNC(=O)OC(C)(C)C)cc1,inactive
10,COc1cc([N+](=O)[O-])cc(/C=N/NC(=O)c2ccc(NC(=O)c3ccc(C)cc3)cc2)c1O,1.41 µM (active)
11,CC(=NNC(=O)c1ccncc1)c1ccc(O)cc1O,inactive
12,COc1ccc(/C=C/C(=O)Nc2cccc(S(=O)(=O)N3CCCC3)c2)cc1OC,inactive
13,O=C(CN1CCCc2ccccc21)N/N=C/c1ccccc1O,inactive
14,Cc1cc(N2CCN(Cc3nc(-c4ccc(Cl)cc4)oc3C)CC2)cc(C)n1,inactive
15,O=C(CCc1ccccc1)N/N=C/c1cc(Br)ccc1O,inactive
16,O=c1nc(N/N=C/c2ccccn2)cn[nH]1,7.94 µM (active)
17,Cc1ccc(-c2cc(C(=O)NCCCN3CCOCC3)no2)cc1,inactive
18,CCCC(=O)NC(c1ccco1)c1cc(Cl)c2cccnc2c1O (centres undefined),inactive
19,COC(=O)C(Cc1ccc(O)cc1)NC(=O)C(C)Oc1ccccc1 (centres undefined),inactive
20,O=C1CCCC(O)=C1C=NCc1ccccc1,inactive
